Screening data (PubChem)
Rows were chosen to be rich in hits. Some 6.9% of all compounds tested hit in one or more screens of this group.
HCV NS3h FP = HCV NS3 helicase inhibitors, primary screen, biochemical, fluorescence polarization, ChemBridge library; hit rate 1.6% among 16,000; NS3h Cy5-dT15 DNA binding; inhibition, % at 100 µM; AID 687043, 2013; Hepatitis C virus NS3 helicase;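 active = inhibition above the average over every tested compound plus 3 SD, cut at about 40% in these data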
Cy5 interf NS3h = Cy5 fluorescence quenchers or enhancers, artefact control for HCV NS3 helicase inhibitor project, biochemical, ChemBridge library, Cy5 readout; Cy5-dT15 DNA with NS3h, fluorescence interference; actives lie on both sides; signal over control mean, under 1 quenches; fluorescence interference ratio at 100 µM; hit rate 6% among 16,000; AID 720488, 2013;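 active = compound fluorescence over control fluorescence at most 0.8, a quencher, or at least a set upper limit, an enhancer; inactive = ratio between 0.8 and the set upper limit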
HCV NS3h conf = HCV NS3 helicase inhibitors, retest, confirmation, biochemical, fluorescence polarization, ChemBridge library. inhibition, % at 100 µM. shares compounds with HCV NS3h FP. hit rate 20% among 240. NS3h binding to Cy5-dT15 DNA;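 active = percent inhibition of 50% or more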
SSB-DNA FP CB = E. coli SSB-DNA binding inhibitors, counter-screen for HCV NS3 helicase inhibitor project, biochemical, fluorescence polarization, selected ChemBridge compounds. E. coli SSB binding Cy5-dT15. hit rate 40% among 240. inhibition, % at 100 µM. shares compounds with HCV NS3h FP;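 active = inhibition of at least 50%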;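 note: displacers lower Cy5 polarization so higher inhibition means more SSB displaced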
Target sequence (P0AGE0 whole entry, looked up): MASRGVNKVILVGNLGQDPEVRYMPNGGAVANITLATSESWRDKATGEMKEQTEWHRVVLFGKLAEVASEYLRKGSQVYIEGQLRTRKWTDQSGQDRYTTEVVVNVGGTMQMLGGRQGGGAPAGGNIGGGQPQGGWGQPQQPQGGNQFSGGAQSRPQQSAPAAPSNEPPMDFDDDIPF
Cy5 SSB fluor CB = Cy5 fluorescence interference with SSB-bound oligo, artefact control for HCV NS3 helicase inhibitor project, biochemical, E. coli SSB, selected ChemBridge compounds; shares compounds with HCV NS3h FP; hit rate 8% among 240; Cy5-dT15/E. coli SSB fluorescence interference; actives lie on both sides; fluorescence interference ratio at 100 µM; AID 720487, 2013;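 active = fluorescence interference ratio at or above 1.2, signal boosting, or at or below 0.8, signal quenching; inactive = ratio between 0.8 and 1.2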;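 note: ratio of compound well signal to mean negative control signal so 1 means no effect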
Cy5 interf conf = Cy5-DNA-NS3h complex fluorescence interference, confirmation, artefact control for HCV NS3 helicase inhibitor project, biochemical, ChemBridge library. shares compounds with HCV NS3h FP. Cy5-dT15 DNA/NS3h fluorescence interference counterscreen. fluorescence interference ratio at 100 µM, hits read low. hit rate 44% among 240. AID 720489, 2013;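 active = fluorescence interference ratio at or below 0.8 quencher or at or above a set limitenhancer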;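 note: ratio of compound fluorescence to mean of negative controls so 1 means no interference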
Active calls of the source: *; . = not tested or not shown.

SMILES | HCV NS3h FP | Cy5 interf NS3h | HCV NS3h conf | SSB-DNA FP CB | Cy5 SSB fluor CB | Cy5 interf conf
CCCCP(=O)(CCCC)CP(=O)(c1ccccc1)c1ccccc1 | -18.6 | 1.01 | . | . | . | .
Cc1ccc(OCCOc2cccc(/C=C3/SC(=S)N(C)C3=O)c2)cc1C | 26.0 | 0.949 | . | . | . | .
COC(=O)C1=C(C)N=c2s/c(=C/c3ccc(OC)cc3OC)c(=O)n2C1c1cccs1 (stereo not drawn) | 8.7 | 1 | . | . | . | .
Cc1ccc(/C=C2/SC(=O)N(c3ccccc3)C2=O)cc1 | 17.9 | 0.971 | . | . | . | .
COc1ccccc1-c1c(C(F)(F)F)oc2cc(OCc3cccc(Cl)c3)ccc2c1=O | 5.9 | 1.05 | . | . | . | .
Cc1cc(/C=C2\C(=O)NC(=S)N(c3cccc(Cl)c3)C2=O)c(C)n1C | -17.9 | 1.11 | . | . | . | .
CN(C)CCCNC(=O)N1CCOCC1 | 8.5 | 0.975 | . | . | . | .
O=C(Nc1c[nH]c(=O)[nH]c1=O)c1ccc2c(c1)C(=O)N(c1ccccc1-c1ccccc1)C2=O | 7.8 | 1.03 | . | . | . | .
Cc1ccc(NC(=O)N(Cc2ccccc2)C(C)C2CC2)cc1 (stereo not drawn) | 9.6 | 0.595* | . | . | . | .
O=C(N1CCSCC1)C(F)(F)C(F)(F)C(F)(F)C(F)(F)F | 12.0 | 0.795* | . | . | . | .
O=C1NN(c2ccc(Cl)cc2)C(=O)/C1=C\c1ccc(O)c(O)c1 | 4.7 | 0.847 | . | . | . | .
Cc1ccc(C)n1-c1ccc(OCC(=O)O)cc1 | 81.6* | 1.35* | 78.5* | 95.1* | 0.918 | 0.828
COc1ccc(C)cc1NC(=O)c1ccc(OC)c([N+](=O)[O-])c1 | 4.2 | 0.971 | . | . | . | .
O=C1NC(=Nc2ccccc2)S/C1=C/c1ccc(O)cc1 | 8.2 | 1.28* | . | . | . | .
CCC1=NN2C(=N)/C(=C/c3ccc(-c4ccc([N+](=O)[O-])cc4OC)o3)C(=O)N=C2S1 | 9.1 | 1.24* | . | . | . | .
CC(C)(C)c1ccc(OCC(=O)Nc2cccc(OC(F)(F)F)c2)cc1 | 6.8 | 1.04 | . | . | . | .
O=C(NC(=S)Nc1nc(-c2ccccc2)cs1)c1ccc(Cl)cc1 | 8.2 | 1.05 | . | . | . | .
COc1ccc(C2C(=C(O)c3ccccc3)C(=O)C(=O)N2c2cccc(C)c2)c(OC)c1 (stereo not drawn) | 3.2 | 0.979 | . | . | . | .
CCOc1ccc(C(=O)Nc2cc(OC)ccc2OC)cc1[N+](=O)[O-] | 88.8* | 1.14 | 16.1 | 12.6 | 0.93 | 0.937
COc1ccc(C2Nc3ccccc3C(=O)N2Cc2ccccc2)cc1Cn1nc(C)c(Br)c1C (stereo not drawn) | 9.2 | 0.966 | . | . | . | .
O=C(Nc1ccc(Oc2ccccc2)cc1)c1ccc([N+](=O)[O-])cc1 | 2.5 | 1.03 | . | . | . | .
COc1ccc(N(CC(=O)Nc2ccc(C)cc2C)S(=O)(=O)c2ccc(C)cc2)cc1 | 12.7 | 0.983 | . | . | . | .
O=C1C(=O)N(c2nc3ccccc3s2)C(c2ccccc2Cl)C1=C(O)c1ccccc1 (stereo not drawn) | 38.8 | 1.02 | -4.0 | -1.9 | 1.01 | 0.761*
O=C(CCCN1C(=O)c2ccccc2C1=O)Nc1ccccc1C(=O)N1CCOCC1 | -3.7 | 0.969 | . | . | . | .
COc1ccc(N(CC(=O)Nc2ccc(I)cc2)S(=O)(=O)c2ccc(C)cc2)c(OC)c1 | 9.1 | 1.02 | . | . | . | .
O=C1NC(=O)N(c2ccc(Cl)cc2)C(=O)/C1=C/c1ccc(-c2ccccc2C(=O)O)o1 | 44.5* | 1.16 | 56.3* | 29.6 | 0.949 | 0.907
O=C(COc1cccc2ccccc12)NCCO | 15.0 | 0.736* | . | . | . | .
O=C1/C(=C/c2cccc([N+](=O)[O-])c2)SC(=S)N1c1ccc(F)cc1 | 5.1 | 1.01 | . | . | . | .
